Test results taken from PubChem BioAssay AID1159580 (chemical genetic matrix, 2015).
Values joined by “and” are separate entries in the source; they are usually repeats but may differ in a detail not shown here. Identical values can stand only once. Hit rate of the full screen: of about 5,500 compounds, about 2,000 (36%) were called active. Roughly 18% stayed inconclusive and do not appear here. Cut-off read from the data, not from the text of the source: active = normalized growth mostly below about 0.91 (no sharp cut-off); inconclusive = no clear call, values can overlap the other calls; inactive = mostly above about 0.92. The list shows a part of the results.

Test: chemical genetic growth profiling, strain panel (AID 1159580);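 note: tested at 20 µM; growth read once vehicle control cultures reached saturation at 30 °C; 1 = growth at the plate median or of vehicle wells; lower values mean less growth of the strain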
Details: S. cerevisiae deletion strains, growth OD

Measured: normalized growth

O=C(O)c1cc(=O)c2ccccc2[nH]1
inactive: locus YAL013W, strain DEP1, hits give low values 0.991 and 1.01 | locus YAL021C, strain ccr4, hits give low values 0.96 | locus YAL026C, strain drs2, hits give low values 0.986 | locus YAL030W, strain snc1, hits give low values 0.987 | locus YAL040C, strain CLN3, hits give low values 0.998 | locus YBL061C, strain skt5, hits give low values 0.972 | locus YBR009C, strain hhf1, hits give low values 0.979 | locus YBR021W, strain FUR4, hits give low values 1.02 | locus YBR023C, strain chs3, hits give low values 0.98 | locus YBR171W, strain sec66, hits give low values 0.975 | locus YBR229C, strain ROT2, hits give low values 0.96 | locus YBR231C, strain swc5, hits give low values 0.998 | locus YBR279W, strain paf1, hits give low values 0.992 | locus YCL011C, strain gbp2, hits give low values 0.986 | locus YCL016C, strain dcc1, hits give low values 0.981 | locus YCL029C, strain bik1, hits give low values 0.989 | locus YCL061C, strain MRC1 (second series), hits give low values 0.992 | locus YCL061C, strain MRC1, hits give low values 0.983 | locus YCL069W, strain vba3, hits give low values 0.993 | locus YCR088W, strain abp1, hits give low values 0.987 | locus YDL005C, strain med2, hits give low values 0.975 | locus YDL035C, strain GPR1, hits give low values 0.998 | locus YDL040C, strain nat1, hits give low values 0.988 | locus YDL074C, strain BRE1, hits give low values 0.986 | locus YDL101C, strain DUN1, hits give low values 0.964 | locus YDL134C, strain PPH21, hits give low values 0.972 | locus YDL185W, strain tfp1, hits give low values 0.979 | locus YDL192W, strain arf1, hits give low values 0.991 | locus YDR001C, strain nth1, hits give low values 0.991 | locus YDR069C, strain doa4, hits give low values 0.97 | locus YDR101C, strain arx1, hits give low values 0.993 | locus YDR137W, strain rgp1, hits give low values 1.02 | locus YDR150W, strain NUM1, hits give low values 0.975 and 1.01 | locus YDR159W, strain sac3, hits give low values 0.962 | locus YDR162C, strain NBP2, hits give low values 0.99 | locus YDR195W, strain ref2 0.968 | locus YDR297W, strain sur2, hits give low values 0.985 | locus YDR318W, strain mcm21, hits give low values 0.99 | locus YDR334W, strain swr1, hits give low values 0.984 | locus YDR335W, strain msn5, hits give low values 0.99 | locus YDR363W, strain ESC2, hits give low values 0.981 | locus YDR388W, hits give low values 0.997 | locus YDR392W, strain spt3, hits give low values 0.963 | locus YDR502C, strain sam2, hits give low values 0.995 | locus YEL003W, strain gim4, hits give low values 0.988 | locus YEL037C, strain rad23, hits give low values 0.99 | locus YEL061C, strain CIN8 (second series), hits give low values 0.993 | locus YEL061C, strain CIN8, hits give low values 0.992 | locus YER002W, strain NOP16, hits give low values 0.98 | locus YER015W, strain faa2, hits give low values 0.984 | locus YER016W, strain bim1, hits give low values 0.987 | locus YER110C, hits give low values 0.978 | locus YER111C, strain swi4, hits give low values 0.983 | locus YER155C, strain BEM2 (second series), hits give low values 0.981 | locus YER155C, strain BEM2, hits give low values 0.997 | locus YER167W, strain BCK2, hits give low values 1 | locus YFR010W, strain ubp6, hits give low values 0.977 | locus YGL078C, strain dbp3, hits give low values 0.987 | locus YGL086W, strain mad1, hits give low values 0.998 | locus YGL167C, strain pmr1, hits give low values 0.973 | locus YGL173C, strain kem1, hits give low values 0.986 | locus YGL227W, strain vid30, hits give low values 0.984 | locus YGL240W, strain doc1, hits give low values 0.987 | locus YGL248W, strain PDE1, hits give low values 0.977 | locus YGL253W, strain hxk2, hits give low values 0.988 | locus YGR078C, strain PAC10, hits give low values 0.999 and 0.983 | locus YGR135W, strain pre9, hits give low values 0.988 | locus YGR229C, strain SMI1, hits give low values 1 | locus YGR252W, strain gcn5, hits give low values 0.992 | locus YHR013C, strain ard1, hits give low values 0.958 | locus YHR027C, strain rpn1, hits give low values 1 | locus YHR030C, strain SLT2, hits give low values 0.991 and 0.972 | locus YHR079C, strain IRE1 (second series), hits give low values 0.989 | locus YHR079C, strain IRE1, hits give low values 0.985 | locus YHR094C, strain hxt1, hits give low values 0.996 | locus YHR129C, strain ARP1, hits give low values 0.995 | locus YHR142W, strain chs7, hits give low values 0.99 | locus YHR200W, strain rpn10, hits give low values 0.987 | locus YIL066C, strain RNR3, hits give low values 0.973 | locus YIL073C, strain SPO22, hits give low values 0.95 | locus YIL125W, strain kgd1, hits give low values 0.987 | locus YIR030C, strain dcg1, hits give low values 0.983 | locus YJL092W, strain hpr5, hits give low values 0.987 | locus YJL095W, strain BCK1 (second series), hits give low values 0.973 | locus YJL095W, strain BCK1, hits give low values 1.04 and 0.987 | locus YJL115W, strain asf1, hits give low values 0.992 | locus YJL129C, strain trk1, hits give low values 0.973 | locus YJL134W, strain LCB3, hits give low values 0.982 | locus YJL154C, strain vps35, hits give low values 0.98 | locus YJL164C, strain tpk1, hits give low values 1.01 | locus YJL166W, strain qcr8, hits give low values 0.998 | locus YJL168C, strain set2, hits give low values 0.996 | locus YJL187C, strain SWE1 (second series), hits give low values 0.967 | locus YJL187C, strain SWE1, hits give low values 0.987 | locus YJR043C, strain POL32, hits give low values 1 | locus YJR066W, strain TOR1, hits give low values 0.88
